According to ChEMBL document CHEMBL1157539, “Thousands of chemical starting points for antimalarial lead identification” (Nature, 2010):
“And” between values parts separate entries of the source, which are not always exact repeats. Identical values can stand only once.

How the values were obtained:
Assay type in all cases: functional
Plasmodium falciparum [1] = test: GSK_TCMDC: Inhibition of Plasmodium falciparum 3D7 in whole red blood cells, using parasite LDH activity as an index of growth. Test compounds present at 2uM
Plasmodium falciparum [2] = test: GSK_TCMDC: Inhibition of Plasmodium falciparum Dd2 in whole red blood cells, using parasite LDH activity as an index of growth. Test compounds present at 2uM
HepG2 = test: GSK_TCMDC: Percent inhibition of human HepG2 cell line. Test compounds present at 10uM.

Structure (SMILES)	Inhibition (Plasmodium falciparum [1])	Inhibition (Plasmodium falciparum [2])	Inhibition (HepG2)
CC[C@H]1CN2CC[C@H]1C[C@H]2[C@H](O)c1cc(Cl)nc2ccc(OC)cc12	100%	92%	0%
CN(c1cc(NC(=O)c2ccc(F)cc2)ccn1)C1CCN(Cc2cccc(O)c2)CC1.O=C(O)C(F)(F)F	100%	82%	3%
COC(=O)/C=C/c1ccc(CC(C)NCC(O)c2cccc(Cl)c2)cc1 (stereo not given)	99%	73%	2%
CC[C@H]1CN2CC[C@H]1C[C@@H]2[C@@H](O)c1cc(Cl)nc2ccc(OC)cc12	98%	82%	0%
CC(Cc1ccc(Oc2ccccc2)cc1)NCC(O)c1cccc(C(F)(F)F)c1 (stereo not given)	98%	99%	16%
CC[C@H]1CN2CCc3cc(OC)c(OC)cc3[C@@H]2C[C@@H]1C[C@H]1NCCc2c1cc(OC)c(OC)c2Br	99%	97%	45%
C/C=C1/CN2CC[C@H]1C[C@H]2[C@H](O)c1ccnc2ccc(O)cc12	99%	11%	0%
O=C(/C=C/c1ccc(F)c(C(F)(F)F)c1)N1CCC(CN2CCC(c3c[nH]c4ccccc34)CC2)CC1	98%	1%	23%
COc1cccc(CCNC(C)Cc2ccc(OCCCCOc3ccccc3)cc2)c1 (stereo not given)	97%	90%	100%
CC[C@@]1(O)C(=O)OCc2c1cc1n(c2=O)Cc2c-1nc1cc3c(cc1c2CN1CCOCC1)OCO3.O=C(O)C(F)(F)F	89%	80%	81%
COc1cc(CC(C)NCC(O)c2cccc(C(F)(F)F)c2)ccc1OCc1ccccc1 (stereo not given)	93%	71%	2%
CCCc1c(C(=O)NC2CCC(CN3CCC(c4c[nH]c5ccccc45)CC3)CC2)cnn1-c1c(Cl)cc(Cl)cc1Cl (stereo not given)	100%	49%	41%
Clc1ccc2nccc(N3CCC(CN4CCC(c5c[nH]c6ccccc56)CC4)CC3)c2c1.O=C(O)C(F)(F)F	100%	81%	46%
CCCc1c(C(=O)NC2CCC(CN3CCC(c4c[nH]c5ccccc45)CC3)CC2)cnn1-c1ccc(Cl)cc1 (stereo not given)	90%	37%	53%
CC(Cc1ccc(NC(=O)[C@@H](C)NCCc2cccc(Cl)c2)cc1)NCCc1cccc(Cl)c1.Cl (stereo not given in full)	99%	54%	99%
CC(C)(C)c1cc(/C=C/C(=O)NC2CCC(CN3CCC(c4c[nH]c5ccccc45)CC3)CC2)cc(C(C)(C)C)c1O (stereo not given)	100%	100%	98% and 99%
CCOC(=O)CCCN1C(=O)CN=C(c2ccccc2)c2cc(Cl)ccc21	97%	47%	54%
COc1cccc(C2(NC[C@@H](O)[C@H](Cc3ccccc3)NC(=O)c3ccccc3)CCCCC2)c1	97%	67%	14%
O=S(=O)(NC1CCC(CN2CCC(c3c[nH]c4ccccc34)CC2)CC1)c1ccc(Cl)c(Cl)c1 (stereo not given)	97%	32%	36%
O=C(/C=C/c1ccc(Cl)c(Cl)c1)NC1CCC(CN2CCC(c3c[nH]c4cc(O)ccc34)CC2)CC1 (stereo not given)	100%	98%	18%
CC[C@H]1CN2CC[C@@H]1C[C@H]2[C@H](O)c1cc(N2CCOCC2)nc2ccc(OC)cc12	99%	99%	10%
Cc1[nH]c2ccc(O)cc2c1C1CCN(CC2CCC(NC(=O)/C=C/c3c(Cl)cccc3Cl)CC2)CC1 (stereo not given)	100%	93%	25%
Cc1ccc(/C=C/C(=O)NC2CCC(CN3CCC(c4c[nH]c5ccccc45)CC3)CC2)cc1C (stereo not given)	100%	71% and 91%	23% and 38%
COC(=O)c1ccc(CC(C)NCC(O)c2cccc(C(F)(F)F)c2)cc1.Cl (stereo not given)	97%	87%	0%
CC[C@H]1CN2CC[C@@H]1C[C@H]2[C@H](O)c1cc(N2CCSCC2)nc2ccc(OC)cc12	99%	98%	2%

Structure (SMILES)	Inhibition (Plasmodium falciparum [1])	Inhibition (Plasmodium falciparum [2])	Inhibition (HepG2)
CCCCC1(NC(=O)[C@H](CC(C)C)Nc2ccc(C#N)c3ccccc23)CCCCC1.O=C(O)C(F)(F)F	96%	47%	37%
COC(=O)c1ccc(CC(C)NCC(O)c2cccc(C(F)(F)F)c2)cc1F.Cl (stereo not given)	82%	47%	1%
CCOC(C(=O)OCCN(C(C)C)C(C)C)(c1ccccc1)c1ccccc1	97%	4%	4%
CC[C@H]1CN2CC[C@@H]1C[C@H]2[C@H](O)c1cc(N2CCC(C)CC2)nc2ccc(OC)cc12	99%	98%	16%
COCCNCc1cccc(-c2ccc(CN(C(=O)Nc3ccccc3)C3CCN(Cc4ccccc4)CC3)cc2)c1.O=C(O)C(F)(F)F	100%	45%	25%
COc1cccc(CN2CCC(CCOC(c3ccccc3)c3ccc(Cl)cc3)CC2)c1O (stereo not given)	99%	100%	22%
CNCCCCCCOc1ccc(CC(C)NCC(O)c2cccc(C(F)(F)F)c2)cc1.Cl (stereo not given)	100%	79%	99%
O=C(NC1CCC(CN2CCC(c3c[nH]c4ccccc34)CC2)CC1)c1[nH]c(=O)[nH]c(=O)c1F (stereo not given)	99%	59%	5%
Cc1[nH]c2cc(Cl)ccc2c1C1=CCN(CCCCC2(C)C(=O)Nc3ccccc32)CC1 (stereo not given)	94%	90%	0%
O=C(/C=C/c1ccc(Cl)c(Cl)c1)NCC1CCCC(CN2CCC(c3c[nH]c4ccccc34)CC2)C1 (stereo not given)	98%	43%	61%
Cc1[nH]c2ccc(O)cc2c1C1CCN(CC2CCC(NC(=O)/C=C/c3ccc(Cl)c(Cl)c3)CC2)CC1 (stereo not given)	100%	95%	19%
COCCNCc1ccc(-c2ccc(CN(C(=O)NC3CCCCC3)C3CCN(Cc4ccccc4)CC3)cc2)cc1.O=C(O)C(F)(F)F	94%	84%	29%
O=C(/C=C/c1cc(C(F)(F)F)ccc1F)NC1CCC(CN2CCC(c3c[nH]c4ccccc34)CC2)CC1 (stereo not given)	100%	66%	5%
Cl.N=c1c2c(n(Cc3ccc(Cl)cc3Cl)c3c1CCC3)CCCC2	94%	73%	0%
COC(=O)c1ccc(CC(C)NCC(O)c2ccc3ccc4ccccc4c3c2)cc1.O=C(O)/C=C/C(=O)O (stereo not given)	100%	97%	21%
COc1ccc(C2CNCc3c2cc(OC)c(OC)c3Cl)cc1.Cl (stereo not given)	98%	3%	42%
O=C(Nc1ccc(Oc2ccccc2)cc1)N1CCC(CN2CCC(c3c[nH]c4ccccc34)CC2)CC1	100%	59%	53%
Cc1cccc2c(C3CCN(CC4CCC(NC(=O)/C=C/c5ccc(Cl)c(Cl)c5)CC4)CC3)c[nH]c12 (stereo not given)	92%	49%	97%
Fc1ccc(N(c2nc(-c3cc(F)cc(C(F)(F)F)c3)cs2)C2CCNCC2)cc1.O=C(O)C(F)(F)F	95%	10%	35%
CC[C@H]1CN2CC[C@@H]1C[C@H]2[C@H](O)c1cc[n+]([O-])c2ccc(OC)cc12	95%	1%	0%
CN(c1cc(NC(=O)c2cccs2)ccn1)C1CCN(Cc2ccccc2)CC1.O=C(O)C(F)(F)F	92%	87%	0%
O=C(/C=C/c1ccc(Cl)c(Cl)c1)NC1CCC(CN2CCC(c3c[nH]c4ccccc34)C(O)C2)CC1 (stereo not given)	100%	87%	30%
COC(=O)c1ccc(CC(C)NCC(O)c2cccc(C(F)(F)F)c2)c(OC)c1 (stereo not given)	100%	98%	5%
O=C(/C=C/c1ccc(Cl)c(Cl)c1)Nc1cccc(CN2CCC(c3c[nH]c4ccc(O)cc34)CC2)c1	100%	90%	11%
CN(C)CCc1c[nH]c2ccc(C(=O)Nc3ccc(-c4ccncc4)cc3)cc12.O=C(O)CCC(=O)O	99%	46%	23%
